KCNQ2 inh = KCNQ2 (rat) channel inhibition; 1.1% of 310,000 active; CHO-K1 KCNQ2, FluxOR thallium flux, 20 min; stronger effect = lower value; O88943; B-score at 10 µM;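 active means fluorescence ratio B-score at most minus 3 library SDs, with starting brightness B-score within 2 library SDs, cut at about -5.5 in these data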
Target sequence (O88943 whole entry, looked up): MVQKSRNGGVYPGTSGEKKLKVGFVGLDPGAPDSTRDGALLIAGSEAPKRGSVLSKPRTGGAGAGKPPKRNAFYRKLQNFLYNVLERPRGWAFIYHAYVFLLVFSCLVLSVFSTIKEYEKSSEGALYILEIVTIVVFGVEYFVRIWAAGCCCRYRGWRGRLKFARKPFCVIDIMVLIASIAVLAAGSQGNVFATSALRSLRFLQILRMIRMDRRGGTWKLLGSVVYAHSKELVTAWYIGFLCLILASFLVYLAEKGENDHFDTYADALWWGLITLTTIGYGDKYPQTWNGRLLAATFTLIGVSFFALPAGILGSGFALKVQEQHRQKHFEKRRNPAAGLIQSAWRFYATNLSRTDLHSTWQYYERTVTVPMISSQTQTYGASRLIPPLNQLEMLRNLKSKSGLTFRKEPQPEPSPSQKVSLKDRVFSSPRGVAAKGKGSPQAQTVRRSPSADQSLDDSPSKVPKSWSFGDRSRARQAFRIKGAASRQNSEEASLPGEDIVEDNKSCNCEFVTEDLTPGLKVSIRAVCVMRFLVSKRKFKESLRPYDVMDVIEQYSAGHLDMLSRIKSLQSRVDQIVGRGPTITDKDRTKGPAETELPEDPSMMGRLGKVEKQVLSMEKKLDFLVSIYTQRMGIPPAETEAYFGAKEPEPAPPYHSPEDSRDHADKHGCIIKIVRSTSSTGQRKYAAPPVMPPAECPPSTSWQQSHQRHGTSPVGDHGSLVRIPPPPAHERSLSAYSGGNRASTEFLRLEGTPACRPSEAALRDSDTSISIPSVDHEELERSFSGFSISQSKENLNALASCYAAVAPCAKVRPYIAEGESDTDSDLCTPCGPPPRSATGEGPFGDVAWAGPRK
KCNQ2 pot = enhances the rat KCNQ2 potassium channel. O88943. CHO-K1 KCNQ2, FluxOR thallium flux fluorescence; stronger effect = higher value. B-score at 10 µM. 0.54% of 310,000 active. AID 2239;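 active means fluorescence ratio B-score at least 3 SD of library B-scores, with initial fluorescence B-score within 3 of them, cut at about 5.3 in these data; same plate scores as AID 2156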;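 further: B-score of peak minus minimum over baseline fluorescence ratio after K+ and Tl+ stimulus; positive B-score means potentiation of KCNQ2 with more thallium influx and brighter signal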
Of the large screens only hits and unclear results are named; the others gave an inactive call. Sampled rows, rich in hits. Any-hit rate of the full collection: about 1.6%.

COc1cccc(/C=N/n2c(=S)n(C)c3cc(C)c(C)cc32)c1OC	KCNQ2 inh -6.1
C=C1SC(=Nc2ccccc2Cl)N(C(=O)c2sc3ccccc3c2Cl)C1(C)C	KCNQ2 inh -5.8
Cc1ccc(SCCNC(=S)Nc2ccccc2)cc1	none (no result: KCNQ2 pot)
Cc1ccc(C)c(NC(=O)c2ccccc2C(=O)c2ccccc2)c1	KCNQ2 inh -6
Cn1/c(=N/NC(=O)c2cccc(OC(F)F)c2)sc2ccccc21	none
O=C(NCC(=O)N1CCCC1)c1cccs1	none (no result: KCNQ2 pot)
Cc1cccc(NC(=O)c2ccc(NS(=O)(=O)c3c(C)noc3C)cc2)c1	none
C=CCNc1nc(C(F)(F)F)nc2c1nnn2Cc1ccccc1Cl	none (no result: KCNQ2 pot)
COc1ccc(Cn2ccnc2SCC(=O)Nc2ccccc2OC)cc1	KCNQ2 inh -6.1
CN(CC1COc2ccccc2O1)C(=S)Nc1ccccc1 (centres undefined)	none (no result: KCNQ2 pot)
C#CCNC(=O)C1=C[C@@H](C(C)(C)C)C[C@@H](OCc2ccc(CO)cc2)O1	none (no result: KCNQ2 pot)
O=C(Nc1nc2c(F)cccc2s1)c1ccco1	none
CC(C)(C)n1nnnc1C(c1cccs1)N(Cc1cccnc1)Cc1ccccc1Cl (centres undefined)	KCNQ2 inh -6.2
CCC1CCCCN1C(=O)Cn1c(=O)n(CCCC(=O)NCc2ccco2)c(=O)c2sccc21 (centres undefined)	none (no result: KCNQ2 pot)
Cc1cc(C)c(OC2(c3ccccc3)OC(=O)c3ccccc32)c(C)c1 (centres undefined)	none (no result: KCNQ2 pot)
COc1ccc(NC(=O)/C(Cl)=C(/Cl)S(=O)(=O)Cc2ccccc2)cn1	KCNQ2 pot 5.5
O=C(c1ccc(Cl)c(Cl)c1)N1CCC(=O)N(C(COCc2ccccc2)Cc2ccccc2)CC1 (centres undefined)	KCNQ2 inh -5.8
O=c1c2nnn(Cc3ccc(Cl)cc3)c2ncn1Cc1ccc(F)cc1	none
CCc1ccc(NC(=S)N(CCCN2CCOCC2)Cc2ccco2)cc1	KCNQ2 pot 6.62
CCOC(=O)c1c(-c2cccs2)csc1NC(=O)CC(C)C	none (no result: KCNQ2 pot)
CC(=O)Nc1sc2c(c1C#N)CCC(C)C2 (centres undefined)	none
c1cnc(SCCOc2cccc3ccccc23)nc1	none (no result: KCNQ2 pot)
O=C(/C=C/c1ccccc1)NC(NC(=S)Nc1ccc(C(=O)O)cc1)C(Cl)(Cl)Cl (centres undefined)	none
COc1ccc(CCNC(C(=O)Nc2cc(C)cc(C)c2)c2ccccc2)cc1 (centres undefined)	KCNQ2 inh -8.1
c1cncc(-c2nc(N3CCCCCC3)c3ccccc3n2)c1	KCNQ2 inh -7.4
CCC(=O)N1CCc2cc(S(=O)(=O)NC(C(=O)Nc3cccc(C)n3)C(C)C)ccc21 (centres undefined)	none
CCCCC(C(=O)NCCC(C)C)N(CCCN1CCOCC1)C(=O)c1snc(C(N)=O)c1N (centres undefined)	none
COc1cc2c(=O)nc3n(c2cc1OC)C(c1ccccc1)N=C(N)N3 (centres undefined)	none
Brc1ccc(CSc2nnc(-c3ccccn3)n2Cc2ccco2)cc1	none (no result: KCNQ2 pot)
c1ccc(COc2ccccc2CNC2CCCC2)cc1	none
CC(C)N(C(=O)CSc1nc(Cc2ccccc2)nc2ccccc12)C(C)C	KCNQ2 inh -6.35
COc1ccc(O)c(-c2cn[nH]c2-c2cccs2)c1	none
Cc1cccc(OCCn2c(CCCO)nc3ccccc32)c1	none
C=CCn1c(COc2ccccc2)nnc1SCC(=O)N/N=C/c1cc(Cl)ccc1O	KCNQ2 inh -6.4
FC(F)(F)c1ccc(N/N=C/c2cccnc2)nc1	none
O=C(CSCc1ccccc1)NCCCN1CCOCC1	none (no result: KCNQ2 pot)
CCOc1ccc(OCC)c(NC(=O)CSc2nnc(C3CC3)n2CC)c1	none
c1ccc(-c2nc3c4ccccc4ccn3c2CN2CCCCC2)cc1	KCNQ2 inh -5.6
COCCNC(=O)COC(=O)C1=Cc2ccccc2OC1	none (no result: KCNQ2 pot)
COC(=O)C(OC(=O)c1ccc(OC)cc1)C(=O)OC	none (no result: KCNQ2 pot)
CN1CCN(Cc2c(O)ccc3occ(C(=O)c4ccccc4)c23)CC1	none
O=C(N/N=C/c1ccncc1)c1cccs1	none (no result: KCNQ2 pot)
Cc1c(Cl)cccc1NC(=O)C1Cc2ccccc2CN1C(=O)c1ccccc1 (centres undefined)	KCNQ2 inh -7.9
Cc1nc2ccccc2nc1OCc1cccc(Cl)c1	none (no result: KCNQ2 pot)
COc1ccc(CNC(=O)C(c2ccc(C)o2)N(Cc2cccs2)C(=O)Cc2cccs2)cc1 (centres undefined)	KCNQ2 inh -6.43
CCOC(=O)c1n[nH]c2ccccc12	none
O=c1cc(-c2c(O)c3ccccc3n(Cc3ccccc3)c2=O)[nH][nH]1	KCNQ2 inh -6.85
